Laboratory results from PubChem BioAssay AID651658 (Broad Institute, 2012).
Hit rate of the full screen: of about 340,000 compounds, about 5,100 (1.5%) were called active. The list comes from a sample in which actives are over-represented; it also holds similar structures and randomly drawn compounds. Values without a mark were called inactive.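 The calls were made as follows: active = mean Tm shift, scaled 0 neutral to 100 positive control, at about 1.3% or above, every replicate too (limit read from the data); inconclusive = no clear call, values can overlap the other calls; inactive = the rest.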

target: Fibroblast growth factor 22 (Homo sapiens) (UniProt Q9HCT0); assay: FGF22 ligand-induced thermal stabilization – biophysical, thermal shift, single point, FGF22 synaptogenesis inhibitor project, primary screen (AID 651658); conditions: recombinant FGF22 thermal shift, SYPRO orange fluorescence; at 9.99 µM; hits give high values; percent of sucrose octasulfate shift, DMSO zero
Sequence (Q9HCT0 whole entry, looked up): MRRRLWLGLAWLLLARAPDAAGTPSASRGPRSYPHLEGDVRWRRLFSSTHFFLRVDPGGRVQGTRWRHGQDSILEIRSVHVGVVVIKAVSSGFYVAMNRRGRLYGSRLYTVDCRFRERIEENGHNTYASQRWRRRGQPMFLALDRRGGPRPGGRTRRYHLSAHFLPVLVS

| SMILES | activity (Tm shift, normalised) |
| --- | --- |
| CC1(C)OC(=O)C(=CNC(CO)C(=O)O)C(=O)O1 (stereo unspecified) | 43.2% (active) |
| O=C(c1cccc([N+](=O)[O-])c1)N1CCN(Cc2ccccc2)CC1 | 0.006% |
| CCCC(=O)N1CC2(CCN(C(=O)C3CC3)CC2)c2c(n(C)c3cc(OC)ccc23)[C@H]1CO | 0.143% |
| C[C@H]1CCCCO[C@@H](CN(C)C(=O)Cc2ccccc2)[C@@H](C)CN([C@@H](C)CO)C(=O)c2cc(NC(=O)c3ccccc3)ccc2O1 | -0.058% |
| Cc1ccc(S(=O)(=O)N2CCN(C(=O)COC(=O)c3c(C)noc3C)CC2)c(C)c1 | -0.319% |
| O=C(c1ccc2ccccc2n1)N1CCN(c2ccccc2Cl)CC1 | 43.4% (active) |
| CCc1nnc(NS(=O)(=O)c2ccc(NC(=O)c3cccc(OC(F)(F)C(F)F)c3)cc2)s1 | 1.64% (active) |
| O=C(C[C@H]1CC[C@@H]2[C@H](COC[C@@H](O)CN2Cc2cccc(-c3ccncc3)c2)O1)N1CCOCC1 | 0.256% |
| COc1cc2c(=O)n(C)c3ccccc3c2cc1OC | 0.02% |
| C[C@@H]1CN([C@H](C)CO)C(=O)c2cccc(NC(=O)c3nc4ccccc4s3)c2O[C@@H]1CN(C)C | 0.121% |
| Cc1cc(C)c(-c2c(O)c3ccccc3n(C)c2=O)c(C)c1 | -0.131% |
| Cc1ccc2[nH]cc(CCNC(=O)C3CCCCC3)c2c1 | -0.161% |
| Clc1cc(-c2ccc(/C=N/n3cnnc3)o2)ccc1Br | 43.6% (active) |
| COc1cc(C=NNC(=O)c2cccnc2)ccc1OC(=O)c1ccccc1F | -0.02% |
| COc1ccc(S(=O)(=O)Nc2ccc3c(c2)C(=O)N([C@H](C)CO)C[C@@H](C)[C@H](CN(C)C(=O)c2ccncc2)OCCCC[C@@H](C)O3)cc1 | -0.014% |
| S=C(Nc1ccc(Cl)cc1Cl)N1CCCC1 | -0.146% |
| COc1ccc(F)c(-c2nc(CN3CCC(c4ccccc4)CC3)c(C)o2)c1 | 0.157% |
| C[C@H](CO)N1C[C@H](C)[C@@H](CN(C)CC2CC2)Oc2ccc(NC(=O)CCCN(C)C)cc2CC1=O | -0.128% |
| Cc1noc(C)c1NC(=O)Nc1ccc2c(c1)C(=O)N([C@H](C)CO)C[C@@H](C)[C@@H](CN(C)S(=O)(=O)c1ccc(Cl)cc1)OCCCC[C@H](C)O2 | -0.533% |
| COc1ccc(S(=O)(=O)N(C)C[C@H]2OCCCC[C@H](C)Oc3ccc(NC(=O)CCC(F)(F)F)cc3C(=O)N([C@@H](C)CO)C[C@@H]2C)cc1 | 0.44% |
| O=C(CN(CC1CCCO1)C(=O)CNS(=O)(=O)c1ccc(Cl)cc1)NCc1ccccc1 (stereo unspecified) | -0.087% |

| SMILES | activity (Tm shift, normalised) |
| --- | --- |
| C[C@H](CO)N1C[C@H](C)[C@@H](CN(C)C)Oc2ccc(N(C)C)cc2C1=O | 1.41% (active) |
| O=C(NCCc1c[nH]c2ccc(Cl)cc12)c1ccc([N+](=O)[O-])cc1 | -0.153% |
| COC(=O)[C@@H]1[C@@H](CO)[C@@H]2Cn3c(ccc(-c4ccccc4)c3=O)[C@@H]2N1C(=O)C1CC1 | -0.013% |
| CC(C)CC#Cc1cnc2c(c1)C(=O)N([C@@H](C)CO)C[C@H](C)[C@@H](CN(C)C(=O)c1cccc(F)c1)O2 | -0.381% |
| O=C1c2ccccc2S(=O)(=O)c2cc(N3CCN(c4ccccn4)CC3)ccc21 | 0.041% |
| CN(C)CC(=O)N[C@H]1CC[C@@H](CCNC(=O)C2CCCC2)O[C@@H]1CO | 0.021% |
| COc1cc(C(=O)OCc2cc(=O)n3ccsc3n2)ccc1OC(C)C | 0.144% |
| CCCNC(=O)N1C[C@@H]2[C@H](c3ccccc31)[C@@H](CO)N2C(=O)NC(C)C | -0.334% |
| COCc1[nH]nc2c1C(c1ccccc1)N(c1ccccc1)C2=O (stereo unspecified) | -0.061% |
| Cc1ccc(S(=O)(=O)N(C)C[C@@H]2Oc3ccc(NS(=O)(=O)c4cccs4)cc3C(=O)N([C@@H](C)CO)C[C@H]2C)cc1 | -0.456% |
| O=C(Nc1ccccc1F)N1[C@H](CO)[C@H]2c3ccccc3NC[C@H]21 | 1.7% (active) |
| CC(=O)N1[C@@H](CO)[C@@H](c2ccccc2)[C@@H]1CN(C)C(=O)CN1CCOCC1 | 0.044% |
| NC(=O)N1CCc2ccccc21 | 43.1% (active) |
| Cc1ccc(S(=O)(=O)Nc2nc(C)cc(N/N=C/c3ccc(O)cc3)n2)cc1 | 43.2% (active) |
| O=C(COc1ccc(Cl)cc1)NCc1nnc(SCC(=O)NCC2CCCO2)o1 (stereo unspecified) | 42.9% (active) |
| COc1ccc(S(=O)(=O)N2CCCCN3[C@H](CO)[C@H](c4ccc(C5=CCCCC5)cc4)[C@@H]3C2)cc1 | -0.535% |
| O=C(C[C@@H]1CC[C@@H](NC(=O)Nc2ccc(F)cc2)[C@@H](CO)O1)NCCN1CCCC1 | -0.38% |
| CCCNC(=O)N1CC(=O)N2[C@H](CO)[C@H](c3ccc(C#Cc4cccc(OC)c4)cc3)[C@H]2C1 | 0.3% |
| CCCC1(C(=O)OC)NC(c2ccco2)C2C(=O)N(C)C(=O)C21 (stereo unspecified) | 43.8% (active) |
| CO[C@@H]1CN(C)C(=O)c2cc(NC(=O)CC(F)(F)F)ccc2OC[C@H](C)N(S(=O)(=O)c2cn(C)cn2)C[C@H]1C | -0.268% |
| O=C(Cc1ccncc1)NCC[C@H]1CC[C@H](NC(=O)Nc2cccc(F)c2)[C@H](CO)O1 | -0.333% |

| SMILES | activity (Tm shift, normalised) |
| --- | --- |
| CC(C)NC(=O)N(C)C[C@H]1OCCCC[C@@H](C)Oc2ccc(NC(=O)C3CCCCC3)cc2C(=O)N([C@H](C)CO)C[C@H]1C | -0.185% |
| Cc1cccc(-c2ccc([C@@H]3[C@H](CO)N4CCCCN(C(=O)c5ccc6c(c5)OCO6)C[C@@H]34)cc2)c1 | -0.344% |
| C[C@@H]1CN([C@H](C)CO)C(=O)c2cc(NS(=O)(=O)c3cn(C)cn3)ccc2O[C@@H](C)CCCCO[C@@H]1CN(C)C(=O)CCC(F)(F)F | -0.484% |
| O=C(NCC[C@H]1CC[C@@H](NC(=O)C2CCCC2)[C@@H](CO)O1)c1cc(Cl)cc(Cl)c1 | 0.127% |
| O=C(CCC1CCCCC1)Nc1cc(C(F)(F)F)ccc1N1CCOCC1 | -0.247% |
| CCCNC(=O)Nc1ccc2c(c1)OC[C@@H](C)N(CCC)C[C@H](C)[C@@H](OC)CN(C)C2=O | 0.109% |
| N#C[C@@H]1[C@H](c2ccccc2)[C@H](CO)N1C(=O)CN1CCOCC1 | 0.041% |
| CNS(=O)(=O)c1ccc(C(=O)NCC(=O)NCCc2ccc3c(c2)OCCO3)cc1 | 0.051% |
| CO[C@H]1CN(C)C(=O)c2cc(NS(=O)(=O)c3ccccc3)ccc2OC[C@H](C)NC[C@@H]1C | -0.185% |
| COc1cccc(S(=O)(=O)N2C[C@@H](O)COC[C@H]3O[C@@H](CC(=O)N4CCOCC4)CC[C@@H]32)c1 | -0.291% |
| O=C(Nc1ccccc1F)N1C[C@H]2[C@@H](c3ccccc31)[C@H](CO)N2C(=O)c1ccccn1 | -1.13% |
| CCc1cc2cc(OC)ccc2nc1SCC(=O)Nc1cc(OC)c(OC)cc1C(=O)O | 43.1% (active) |
| Cc1cccc(OCC(O)CN2CCN(CCN3C(=O)c4cccc5cccc(c45)C3=O)CC2)c1C (stereo unspecified) | 0.358% |
| CCC(C)N(C(=O)COC(=O)C1C(C(=O)OC)=C(C)NC(C)=C1C(=O)OC)C1CCS(=O)(=O)C1 (stereo unspecified) | 43.2% (active) |
| COc1cccc(S(=O)(=O)N[C@H]2C=C[C@H](CC(=O)NCc3ccc(Cl)cc3)O[C@@H]2CO)c1 | 0.005% |
| CCCNC(=O)Nc1ccc2c(c1)C(=O)N(C)[C@H]1CC[C@H](CC(=O)NCC3CCCCC3)O[C@@H]1CO2 | -0.32% |
| C[C@H]1CN([C@@H](C)CO)C(=O)CCCn2nncc2CO[C@@H]1CN(C)S(=O)(=O)c1ccccc1C#N | -0.468% |
| Cc1ccc(S(=O)(=O)N(C)C[C@@H]2OCCCC[C@@H](C)Oc3ccc(NS(=O)(=O)c4ccccc4)cc3C(=O)N([C@H](C)CO)C[C@@H]2C)cc1 | -0.059% |
| COc1cccc(S(=O)(=O)N(C)C[C@@H]2Oc3cc(C4=CCCCC4)ccc3S(=O)(=O)N([C@H](C)CO)C[C@H]2C)c1 | 0.057% |
| CCC1([N+](=O)[O-])COC(c2ccc(C(C)C)cc2)OC1 (stereo unspecified) | 0.068% |
| Cc1ccc(S(=O)(=O)NCC(=O)NNC(=O)c2ccc(Br)cc2)cc1C | 43.7% (active) |

| SMILES | activity (Tm shift, normalised) |
| --- | --- |
| COC(=O)Cc1nc2c(N)nc(N)nc2[nH]c1=O | 44% (active) |
| O=C(N[C@@H]1CC[C@@H](CC(=O)N2CCc3ccccc3C2)O[C@H]1CO)C1CCC1 | -0.096% |
| CC(=O)OC(COc1ccc(F)cc1)Cn1cnc2ccccc21 (stereo unspecified) | 43% (active) |
| COC(=O)C1=CN(c2c(C)cc(C)cc2C)C(N)=C(C#N)C1c1cccc(F)c1 (stereo unspecified) | -0.26% |
| CCCCN(C(=O)/C=C/c1ccco1)c1c(N)n(CC(C)C)c(=O)[nH]c1=O | 43.9% (active) |
| C[C@H](CO)N1C[C@H](C)[C@@H](CN(C)S(=O)(=O)c2cn(C)cn2)Oc2ccc(N(C)C)cc2CC1=O | 0.089% |
| CO[C@H]1CN(C)C(=O)c2cc(NC(=O)C3CCC3)ccc2OC[C@H](C)N(CC2CCCCC2)C[C@@H]1C | 0.141% |
| CCC(=O)N1[C@@H](CO)[C@@H]2c3ccccc3N(C(=O)c3cnccn3)C[C@@H]21 | -0.28% |
| CC(C)CC(=O)Nc1ccc(Cc2ccncc2)cc1 | -0.02% |
| O=C(Nc1ccccc1F)N1C[C@H]2[C@@H](c3ccccc31)[C@@H](CO)N2C(=O)Cc1cccnc1 | 0.459% |
| C[C@H](CO)N1C[C@H](C)[C@H](CN(C)C(=O)NC2CCCCC2)Oc2c(NC(=O)c3nc4ccccc4s3)cccc2C1=O | -0.035% |
| O=C1C[C@@](C(=O)NCC(F)(F)F)(c2ccc([N+](=O)[O-])cc2)[C@@H](c2ccc(CO)cc2I)N1C1CCCCC1 | 0.18% |
| O=C1c2cccc3c([N+](=O)[O-])ccc(c23)C(=O)N1CC1CCCO1 (stereo unspecified) | 0.06% |
| CCC(=O)N1[C@@H](CO)[C@@H](c2ccc(C3=CCCC3)cc2)C12CN(C(=O)COC)C2 | 0.109% |
| C[C@@H]1CN([C@@H](C)CO)C(=O)c2cc(NS(=O)(=O)c3cn(C)cn3)ccc2O[C@@H]1CN(C)C(=O)NC1CCCCC1 | -0.419% |
| C=CCN1C2CCCC1CC(NC(=S)Nc1cccc(OC)c1)C2 (stereo unspecified) | 43.2% (active) |
| O=C1c2ccccc2C(=O)N1CCCCCCN1C(=O)c2ccccc2C1=O | -0.045% |
| Clc1ccc(-c2cccc3nccn23)cc1 | 0.174% |
